Bioassay records deposited in PubChem by Johns Hopkins Ion Channel Center.
The list is not random: actives were taken first. Their share in the collection is about 1.6%.
KCNQ2 inh = KCNQ2 (rat) channel inhibition | O88943 | CHO-K1 KCNQ2, FluxOR thallium flux, 20 min; hits give low values | 310,000 compounds, 1.1% hits | B-score at 10 µM;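 active = fluorescence ratio B-score at most minus 3 library SDs, with starting brightness B-score within 2 library SDs, cut at about -5.5 in these data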
Target sequence (O88943 whole entry, looked up): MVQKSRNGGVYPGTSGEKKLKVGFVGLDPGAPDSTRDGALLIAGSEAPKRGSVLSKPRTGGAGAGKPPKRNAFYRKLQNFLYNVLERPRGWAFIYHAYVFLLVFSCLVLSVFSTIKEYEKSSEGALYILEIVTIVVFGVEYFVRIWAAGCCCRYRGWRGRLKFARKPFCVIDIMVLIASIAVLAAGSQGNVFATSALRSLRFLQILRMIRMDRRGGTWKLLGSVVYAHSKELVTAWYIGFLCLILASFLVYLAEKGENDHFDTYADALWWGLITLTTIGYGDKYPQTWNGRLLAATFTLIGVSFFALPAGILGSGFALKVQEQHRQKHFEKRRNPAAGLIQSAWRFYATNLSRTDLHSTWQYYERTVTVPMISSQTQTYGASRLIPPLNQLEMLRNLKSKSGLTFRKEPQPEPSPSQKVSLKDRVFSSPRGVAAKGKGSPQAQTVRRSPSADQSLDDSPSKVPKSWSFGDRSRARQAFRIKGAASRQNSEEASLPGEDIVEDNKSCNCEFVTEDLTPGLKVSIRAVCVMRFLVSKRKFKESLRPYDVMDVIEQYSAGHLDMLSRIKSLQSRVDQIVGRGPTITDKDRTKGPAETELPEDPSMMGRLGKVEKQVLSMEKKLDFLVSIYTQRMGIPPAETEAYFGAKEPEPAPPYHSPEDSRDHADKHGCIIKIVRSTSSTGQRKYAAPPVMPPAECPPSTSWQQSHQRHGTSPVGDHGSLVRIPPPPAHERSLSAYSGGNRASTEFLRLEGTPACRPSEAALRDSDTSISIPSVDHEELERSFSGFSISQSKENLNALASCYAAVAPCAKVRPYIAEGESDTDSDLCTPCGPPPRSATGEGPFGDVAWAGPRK
KCNQ2 pot = KCNQ2 (rat) channel potentiation | B-score at 10 µM | 310,000 compounds, 0.54% hits | CHO-K1 KCNQ2, FluxOR thallium flux fluorescence; hits give high values;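 active = fluorescence ratio B-score at least 3 SD of library B-scores, with initial fluorescence B-score within 3 of them, cut at about 5.3 in these data; same plate scores as AID 2156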;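 note: B-score of peak minus minimum over baseline fluorescence ratio after K+ and Tl+ stimulus; positive B-score means potentiation of KCNQ2 with more thallium influx and brighter signal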
Kir21 confirm = confirmation of mouse Kir2.1 potassium channel inhibitors; shares compounds with KCNQ2 pot; Kir2.1-expressing cells, FluxOR thallium flux fluorescence; hits give low values; Tl flux remaining, % of negative control (hits give low values), % at 10 µM; 2,300 compounds, 41% hits;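 active = Primary-screen hit whose thallium flux fell at least 3 control SD below untreated wells in both duplicates, with normal baseline fluorescence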
HEK293 ctr = parental HEK293 activity in Kir2.1 inhibitor counter-screen | shares compounds with KCNQ2 pot | parental HEK293 cells, FluxOR thallium flux fluorescence; 0% = unstimulated blank wells | FluxOR signal as % of negative control (100 = no effect), % at 10 µM | 2,300 compounds, 19% hits;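 active = dye signal at least 3 control SD above or below untreated wells in both duplicates, raw fluorescence within 3, either direction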;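 note: percent is based on the flux ratio of peak minus minimum fluorescence over baseline F0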
CHO-K1 Tl ctr = parental CHO-K1 activity in KCNQ2 potentiator counter-screen; AID 2282; 1,200 compounds, 43% hits; shares compounds with KCNQ2 pot; activity increase over 3SD of controls, % at 10 µM; parental CHO-K1 cells, FluxOR thallium flux fluorescence; zero = vehicle mean+3SD, 100% = vehicle-minus-blank window;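 active = signal rise of at least 3 SD above the untreated control mean, in both duplicate wells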;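 note: counter screen of KCNQ2 potentiator hits so any rise reflects channel-independent effects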
KCNQ1 pot spec = selectivity of KCNQ2 potentiators: effect on human KCNQ1 | shares compounds with KCNQ2 pot | CHO KCNQ1 stable, FluxOR thallium flux fluorescence; beyond 3SD, as % of vehicle-control signal | 1,200 compounds, 28% hits | activation over 3SD threshold, % at 10 µM;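 active = fluorescence ratio rise of at least 3 SD of vehicle wells above their mean, in both replicate wells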
KCNQ2 pot confirm = confirmation of rat KCNQ2 potassium channel potentiators | AID 2287 | shares compounds with KCNQ2 pot | potentiation, less the hit threshold, % at 10 µM | 1,200 compounds, 68% hits | CHO-KCNQ2 cells, FluxOR thallium flux fluorescence;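 active = fluorescence ratio rising 3 SD or more over the vehicle control mean in both replicates, plus primary screen hit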;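 note: peak minus minimum thallium fluorescence divided by baseline after K/Tl stimulus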
Kir21 spec = selectivity of KCNQ2 potentiators: effect on mouse Kir2.1. shares compounds with KCNQ2 pot. HEK293 Kir2.1, FluxOR thallium flux fluorescence. activity over 3SD threshold, % at 10 µM. 1,200 compounds, 2% hits. AID 2345;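 active = fluorescence ratio rise of at least 3 SD above the vehicle-control mean, seen in both replicates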
KCNQ2 W236L pot = rat KCNQ2 W236L mutant potentiation by KCNQ2 potentiators | current increase over 3SD of negative controls (%), hits give high values, % at 25 µM | shares compounds with KCNQ2 pot | 940 compounds, 10% hits | CHO KCNQ2-W236L, automated patch clamp current;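 active = current increase at least 3 SD of the untreated controls above them in both duplicate recordings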
Numbers stand for hits; . = inactive; / = no result shown; ! = a repeat was not active.

SMILES	KCNQ2 inh	KCNQ2 pot	Kir21 confirm	HEK293 ctr	others
C=C1N(c2cccc(Cl)c2)C(=O)OC1(C)C	.	.	/	/
Cc1ccc2oc(C(=O)N(Cc3ccc(N(C)C)cc3)CC3CCCO3)c(C)c2c1 (stereo not given)	.	/	/	/
CC(C)OCCCNC(=O)CCCC(=O)Nc1ccc(OCCc2ccccc2)cc1	.	.	/	/
O=C(/C=C/c1cccs1)NCc1ccc2c(c1)OCO2	.	8.6	.	.	CHO-K1 Tl ctr=12;KCNQ1 pot spec=.;KCNQ2 pot confirm=1.0;Kir21 spec=.;KCNQ2 W236L pot=.
COc1ccc(Cn2nnnc2C(c2cc3cc(C)ccc3[nH]c2=O)N2CCN(C)CC2)cc1 (stereo not given)	.	/	/	/
Cc1oc2ccc(O)c(CN(C)C)c2c1C(=O)c1ccccc1	.	/	/	/
O=C(NCc1ccccc1Cl)c1cnccn1	.	.	/	/
CC(C(Sc1ccccc1N)c1ccccc1)[N+](=O)[O-] (stereo not given)	.	/	52%	.
Cc1nc2scc(-c3ccccc3)c2c(=O)n1N=C1C=CC(=O)C=C1	.	/	62%	51%
CC/C(=N\NC(=O)c1ccc(N2CCCC2=O)cc1)c1ccccc1	.	/	/	/
COc1ccc(-c2cc(C(=O)N(C)Cc3cccc(OC)c3OC)c3ccccc3n2)cc1OC	.	/	/	/
CC1CCCC(C)N1CCCNC(=O)c1nn(C)c2c1CSc1ccccc1-2 (stereo not given)	.	.	/	/
O=C(CCc1ccc(S(=O)(=O)NCc2ccccc2)cc1)NCC1CCCO1 (stereo not given)	.	.	/	/
Fc1ccc([C@@H]2CCNC[C@H]2COc2ccc3c(c2)OCO3)cc1	-6.01!	.	34.5%	.
CCOc1cccc(CN(C)CC2CCCN(CCc3ccc(Cl)cc3)C2)c1O (stereo not given)	.	/	48%	.
C=CCc1cc(OC)ccc1OCCOCCN1CCc2ccccc2C1	.	/	18.0%	.
COc1ccc2c(c1)cc(C(=O)N[C@@H](CCSC)C(=O)N1CCC[C@H]1C(=O)O)n2C	.	/	/	/
CCCCn1c(N)c(N(CC(C)C)C(=O)CC2CCCC2)c(=O)[nH]c1=O	.	/	/	/
O=C(NCCNC(=O)c1ccco1)c1ccc(Cl)c(Cl)c1	.	.	/	/
O=C(COCCOCC(=O)N(c1ccccn1)C1CCCCC1)N(c1ccccn1)C1CCCCC1	.	.	/	/
Cc1cccc(NC(=O)c2cc(-c3ccc(C)c(C)c3O)n[nH]2)c1	.	.	/	/
CSCCC(NC(=O)COc1ccccc1)C(=O)O (stereo not given)	.	.	/	/
CCOCc1cn(CC(=O)c2ccc([N+](=O)[O-])cc2)c(C)nc1=N	.	/	.	.
COc1ccc(CN(C)CC(O)COC(c2ccc(OC)cc2)c2ccc(OC)cc2)cc1 (stereo not given)	.	/	49.5%	.
COC(=O)c1ccc(/C=N/N2CCN(Cc3ccccc3Cl)CC2)cc1	.	/	/	/
SMILES	KCNQ2 inh	KCNQ2 pot	Kir21 confirm	HEK293 ctr	others
Cc1ccc2c(CC(=O)OCc3nc(N)nc(Nc4ccccc4C)n3)coc2c1	.	11	.	.	CHO-K1 Tl ctr=17;KCNQ1 pot spec=.;KCNQ2 pot confirm=15;Kir21 spec=.;KCNQ2 W236L pot=.
Cc1cc(C)n(-c2ccc(C(=O)N3CC(C)OC(C)C3)cc2)n1 (stereo not given)	.	.	/	/
CCOc1ccccc1NC(=O)NC(C)c1ccc2c(c1)OCO2 (stereo not given)	.	5.83	.	.	CHO-K1 Tl ctr=4.2;KCNQ1 pot spec=73.0;KCNQ2 pot confirm=24.8;Kir21 spec=.;KCNQ2 W236L pot=.
CCCN(Cc1ccccc1)C(=S)NC(=O)c1ccccc1[N+](=O)[O-]	.	12.7	.	450.0%	CHO-K1 Tl ctr=5.8;KCNQ1 pot spec=.;KCNQ2 pot confirm=60.3;Kir21 spec=.;KCNQ2 W236L pot=.
CCn1cc(CCC(=O)NC(C)c2ccccc2)c2ccccc21 (stereo not given)	.	.	.	.
CC(C)n1cnc2c(N(C)c3ccccc3)nc(N(CCN(C)C)Cc3ccccc3)nc21	.	/	48%	.
Cc1ccc(NC(=O)c2ccc(Cn3cc(Cl)cn3)o2)c(C)c1	.	/	25.5%	.
COC(=O)c1c(NC(=S)NNC(=O)c2ccc(Cl)s2)sc(C(=O)N(C)C)c1C	.	/	/	/
O=c1[nH]c(=S)[nH]c2c1C(c1ccc(Br)cc1)c1c([nH]c(=S)[nH]c1=O)O2	.	.	/	/
CCCS(=O)(=O)c1nc(S(=O)(=O)c2ccc(C)cc2)c(NCCCN2CCCC2=O)s1	.	.	/	/
CCOc1cc(CNC(C)(C)CO)cc(Br)c1OCc1ccc(Cl)cc1Cl	-7.7	.	22%	.
Cc1cc(C)c(NC(=O)CCCC(=O)O)c(Cl)c1	.	/	/	/
CC(C)[C@@H]1CC[C@@H](C)C[C@H]1OC(=O)C[n+]1cc(-c2ccc(Cl)cc2)n2c1CCCCC2	.	/	25%	.
COc1cccc(-c2ccc3nnc(SCC(=O)Nc4ccc(NC(C)=O)cc4)n3n2)c1	.	/	/	/
O=C1CCN1C1(C(=O)NC2CCCCC2)CCCC1	.	/	/	/
COc1ccc(-n2ncc(C(C)NS(=O)(=O)c3cccs3)c2C)cc1 (stereo not given)	.	/	/	/
Brc1csc(/C=N/Nc2nc3ccccc3s2)c1	.	.	/	/
COc1ccc(Br)cc1CSC(=N)N	.	.	/	/
CSCCC(NS(=O)(=O)c1ccc(C)cc1)C(=O)N1CCN(C(c2ccccc2)c2ccccc2)CC1 (stereo not given)	.	/	/	/
CCOC(=O)c1c(-c2ccccc2)oc2ccc(O)c(CN(C)C)c12	.	.	.	.
COc1ccc(C)cc1NC(=O)NNC(=O)C1CCC(C(C)(C)C)CC1 (stereo not given)	.	10.7	.	.	CHO-K1 Tl ctr=.;KCNQ1 pot spec=.;KCNQ2 pot confirm=31.4;Kir21 spec=.;KCNQ2 W236L pot=.
O=C(NCC(c1ccco1)N1CCc2ccccc2C1)c1ccccc1 (stereo not given)	.	/	/	/
COc1ccc(Nc2nnc(C)c(=O)[nH]2)c(OC)c1	.	/	/	/
Cc1nc(N2CCN(Cc3ccccc3)CC2)c(C#N)c2c1COC(C)(C)C2	.	/	60.0%	.
COc1ccc(S(=O)(=O)N2CCN=C2SCc2cccc(C)c2)cc1	.	/	/	/
SMILES	KCNQ2 inh	KCNQ2 pot	Kir21 confirm	HEK293 ctr	others
CC1=C(C(=O)NC(C)c2ccccc2)C2(CCC(C)CC2)OC1=O (stereo not given)	.	/	/	/
c1ccc(C[n+]2c(-c3ccccc3)csc2Nc2ccccc2)cc1	.	/	/	/
O=C(Cc1ccccc1)Nc1cccc(N2CCCC2)c1	.	6	.	.	CHO-K1 Tl ctr=.;KCNQ1 pot spec=.;KCNQ2 pot confirm=21;Kir21 spec=.;KCNQ2 W236L pot=0.1%
COc1ccc(F)c(CN(C)CC2CCCN(CCc3ccc(F)cc3)C2)c1 (stereo not given)	.	/	31%	.
CN[C@H]1CC[C@@H](c2ccc(Cl)c(Cl)c2)c2ccccc21	.	/	32%	.
Cc1cc(C)cc(N(C(=O)c2ccccn2)C(C(=O)NC2CCCCC2)c2ccncc2)c1 (stereo not given)	.	/	/	/
Oc1ccccc1Nc1nc(NCC2CCCO2)c2ccccc2n1 (stereo not given)	.	/	45.5%	.
CN1CCN(c2ccccc2NC(=O)c2ccc(F)cc2)CC1	.	.	/	/
